Organism: Homo sapiens
Assay: Quantitative High-Throughput Screen for Compounds Blocking the Interaction Between CBF-beta and RUNX1 for the Treatment of Acute Myeloid Leukemia: Summary. [Related pubchem assays (depositor defined):AID1477, AID504370, AID504374, AID504375]; call rule not given here
Format: functional

Row | Structure (SMILES) | Potency
1 | COc1cc([N+](=O)[O-])cc(/C=N/NC(=O)c2ccc(C)nc2)c1O | 0.141 µM (active)
2 | CCOc1ccc(CN(C)CC(=O)Nc2cc(C)c(C)cc2[N+](=O)[O-])cc1.CN(C)C=O | 0.141 µM (active)
3 | NNc1nc2cccnc2n(CCNc2ncc(C(F)(F)F)cc2Cl)c1=O | 0.126 µM (active)
4 | O=C(O)c1cccc(NC(=S)N/N=C/c2cccc(O)c2)c1 | 0.141 µM (active)
5 | CN1CCCN(C(=O)/C=C/c2ccc(Cl)cc2Cl)CC1 | 0.126 µM (active)
6 | COC(=O)c1ccc(C)c(-n2c(C)cc(C=O)c2C)c1 | 0.112 µM (active)
7 | O=C1C2C3C=CC(C4CC34)C2C(=O)N1/N=C/c1cccs1 (stereo not given) | 0.112 µM (active)
8 | COC(=O)c1ccc(N=NNc2ccc(C(=O)OC)cc2)cc1 | 0.112 µM (active)
9 | c1coc(-c2ccnc3ncnn23)c1 | 0.1 µM (active)
10 | N[C@@H](CCCCNC(=O)CCCC[C@@H]1SC[C@H]2NC(=O)N[C@H]12)C(=O)O | 0.398 µM (active)

— ChEMBL document CHEMBL1201862, “PubChem BioAssay data set” (2004)
